Bioassay records (PubChem BioAssay)
Pf growth 96h: P. falciparum growth inhibition at 96 hour, primary screen for plastid delayed-death inhibitors. P. falciparum luciferase reporter growth, 96 h. Potency, µM (series often up to 28.7 µM), hits mostly inhibitors. 6.9% of 320,000 active
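Cell-based qHTS: luciferase-tagged P. falciparum in erythrocytes (2% hematocrit, 0.05% parasitemia final) incubated with compounds for 96 hours, 37 C, 5% CO2; luciferase detection reagent then added and luminescence measured.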
AMA1-RON2 inh: inhibitors of Plasmodium falciparum AMA1-RON2 interaction; Potency, µM (top dose mostly 58.2 µM), most hits filed as inhibitors; AID 720542; 0.2% of 360,000 active; AlphaScreen AMA1-biotinylated RON2 peptide binding; further: nearly all actives have a fitted effect of over 45% in size
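AMA1 (3D7) with his tag at 25 nM final met compounds first, then biotinylated RON2 peptide at 25 nM; detection used donor plus acceptor beads, 10 µg/mL apiece, read by AlphaScreen after 30 min at room temperature.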
Pf growth 48h: inhibits P. falciparum growth in the first generation, 48 h | P. falciparum luciferase growth in erythrocytes, 48 h | Potency, µM (series often up to 28.7 µM), usual class: inhibitors | 5.9% of 310,000 active | AID 504832
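Erythrocytes infected with P. falciparum carrying an integrated firefly luciferase reporter (2% hematocrit, 0.1% parasitemia final) were exposed to compounds in RPMI 1640 with 0.5% Albumax at 37 C, 5% CO2. Growth inhibition was scored as reduced luminescence.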
Shiga toxin inh: inhibitors of Shiga toxin in Vero cells | inhibition, % at 38.7 µM | Vero cells, Shiga toxin protein synthesis inhibition reporter | AID 2315 | 9.2% of 290,000 active; in the data active means inhibition mostly above about 28%, no sharp cut-off; inactive means mostly below about 43%
CHX counter: counter-screen hit for Shiga toxin inhibitors, cycloheximide. cell reporter, cycloheximide protein synthesis inhibition counterscreen. 12% of 300,000 active. max response, %; in the data active means max response mostly above about 13%, no sharp cut-off; inactive means mostly below about 14%; further: read at 38.3 µM for the half of the compounds with a filed dose
HCV inhibitor: HCV inhibition; Huh7.5.1 HCVcc-Cre infection, luciferase reporter, 44 h; AID 651820; Potency, µM (highest dose often 41.8 µM), most hits filed as inhibitors; 3.4% of 340,000 active
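Infectious HCV cell culture screen: compound-treated cells (1,000/well, pre-plated 4 h) are infected with HCVcc-Cre at roughly 0.5 moi and grown 44 h. Infection is quantified by luciferase signal after 15 min substrate incubation at room temperature.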
A number is an active result; - = inactive; ? = inconclusive; . = no result given; [ ] = another dose, or the depositor's remark. Most compounds without a hit are left out; they make up all but 21% or so of the library. Unless noted, the call rests on the fitted dose curve; in most records, active means well fitted curve in the direction sought with a large enough effect; inconclusive means small, poorly fitted or top-dose-only effect, or another doubt; inactive means no such curve, though single readings can be large; an effect the other way counts as inactive or inconclusive.

SMILES	Pf growth 96h	AMA1-RON2 inh	Pf growth 48h	Shiga toxin inh	CHX counter	HCV inhibitor
Cc1ccc(Cn2ccc(NC(=O)c3cc(-c4ccco4)on3)n2)cc1	-	-	10µM	-	-	.
CC(NC(c1ccccc1)c1ccccc1)C(=O)N1CCCc2ccccc21 (stereo not drawn)	10µM	-[2.32 µM]	10µM	-	-	-
CCC(C)NC(=O)Cc1c(C)c2cc3c(cc2oc1=O)OC(C)(C)CC3 (stereo not drawn)	-	-	-	62.6	39.6	-
Cc1cc(C(=O)NNS(=O)(=O)c2ccc(C(C)(C)C)cc2)nn1C(C)(C)C	-	-	10µM	-	-	-
COc1ccccc1OCCCn1c(=O)oc2ccccc21	-	-	-	43	24	-
COc1ccc2[nH]c(=O)c(CN(CCO)C(=O)c3cccs3)cc2c1	-	-	-	-	-	-
OC(CN1CCN(c2ccc(F)cc2)CC1)c1ccc(Cl)cc1 (stereo not drawn)	13µM	-	.	-	-	-
Oc1ccc(-c2nnc(SCC3CCCCC3)o2)cc1	?	-	-	82.2	22.1	-
COc1cc(C(=O)Nc2sc3c(c2C(=O)O)CCC3)cc(OC)c1OC	-	-	-	-	-	-
Cc1cccc(-c2nnc(NC(=O)c3ccco3)s2)c1	-	-	-	-	20.6	-
COc1ccc(-c2nn(Cc3ccccc3)cc2C(=O)N2CCN(c3ccccn3)CC2)cc1OC	?	-	?	.	.	-
O=C(CCNS(=O)(=O)c1ccccc1F)N1CCN(Cc2ccccc2)CC1	-	-	-	.	.	-
CCC(CC)n1c(C)cc(=O)n1C(CC)CC	.	-	.	.	.	-
CCOC(=O)N/N=C/c1c(C)nn(-c2cccc(C(F)(F)F)c2)c1Cl	1.47µM	-[2.32 µM]	2.08µM	-	12.8	2.24µM
CCCCCCn1c(N2CCN(c3ccccc3)CC2)nc2c1c(=O)n(C)c(=O)n2C	.	?	6.6µM	-	-	?
O=C(COc1ccccc1)NC(=S)N1CCc2ccccc21	-	-	-	38	40	-
O=C(C[C@H]1CC[C@H]2[C@@H](COC[C@H](O)CN2Cc2ccccc2)O1)NCCCN1CCOCC1	.	-	.	.	.	.
Cc1nc2ccccn2c1C(=O)NCc1ccc2c(c1)OCO2	-[5.75 µM]	-	-	-	-	?
COc1ccccc1N1CCN(C2CCCN(C(=O)CN3CCCC3=O)C2)CC1 (stereo not drawn)	?	-	-	-	-	.
CN(C)c1ccc(/C=N/N=C2/NC(=O)/C(=C/c3ccc([N+](=O)[O-])cc3)S2)cc1	-	-	-	54	28	-
O=C(CCC(=O)Nc1cccc([N+](=O)[O-])c1)NCc1ccccc1	-	-	-	-	-	-
CCOC(=O)Cn1cnc2c(cnn2-c2ccccc2)c1=O	-	-	-	-	21	-
CC(C)c1ccc(NC(=O)/C(C#N)=C/c2ccncc2)cc1	?	-	-	18	26	-
COc1ccc(Nc2oc(-c3cccs3)nc2C#N)cc1	?	-	-	146	62	?
COc1ccccc1C1CC(c2ccco2)=NN1S(C)(=O)=O (stereo not drawn)	-	-	-	-	-	-
SMILES	Pf growth 96h	AMA1-RON2 inh	Pf growth 48h	Shiga toxin inh	CHX counter	HCV inhibitor
Cc1ccc(N2CCN(S(=O)(=O)c3ccc(Cl)s3)CC2C)cc1 (stereo not drawn)	?	-	?	22	15	-
COc1cc(Cl)c(C)cc1NC(=O)c1ccccc1NC(=O)CN1CCN(c2ccccn2)CC1	.	-	.	.	.	?
O=C1CC(=O)N(c2ccccc2)C(=O)N1	.	-	.	.	.	-
Cc1nnc(NC(=O)NC(C)N2C(=O)C3C4C=CC(C4)C3C2=O)s1 (stereo not drawn)	-	-	2.6µM	-	-	-
C=CCN1C(=O)/C(=C\c2ccc(Cl)cc2)N=C1SCC(=O)NC1CCCCC1	-	-	.	-	-	-
O=C(Cc1cccc(NC(=O)C2CCCN(C(=O)CCc3ccccc3)C2)c1)Nc1cccc(C(=O)N2CCCC2)c1 (stereo not drawn)	?	-	?	.	.	?
COC(=O)CC(NS(=O)(=O)c1cccs1)c1ccccc1Cl (stereo not drawn)	-	-	-	-	-	-
CCOc1ccc(CCN2C(=S)N([C@@H](Cc3ccc(O)cc3)CN3CCC[C@@H]3CN3C(=S)NC[C@@H]3CC(C)C)C[C@@H]2Cc2ccc(O)cc2)cc1	.	-	.	.	.	.
CCC(CC)C(=O)N(CCc1ccc(OC)cc1)Cc1nc2ccccc2c(=O)[nH]1	11.7µM	-	.	-	-	22.4µM
Cc1cc(C)c2oc(C(=O)Nc3ccc(S(=O)(=O)Nc4nccs4)cc3)cc(=O)c2c1	?	-	?	-	-	-
CC(=O)Nc1cccc(-c2ccnc3c2CC(C)(C(=O)NCC2CC2)O3)c1 (stereo not drawn)	.	-	.	.	.	.
Cc1cc(C)cc(OC(=O)c2cccnc2)c1	?	-	-	-	-	-
CC(O)CNC(=O)c1ccc(-c2nn(C)c(=O)c3ccccc23)cc1 (stereo not drawn)	-	-	.	-	-	-
O=C(NCc1ccccc1)c1ccc(CN2CCC(Cc3ccccc3)CC2)cc1	-	-	13µM	-	-	10µM
O=c1cc(CN(Cc2ccccc2)Cc2ccccc2)c2c(ccc3ccccc32)o1	.	-	.	.	.	.
Oc1c(Cl)cc(Cl)cc1C=Nc1cc(C(F)(F)F)ccc1N1CCc2ccccc2C1	-	-	-	81.3	51.7	?
Cc1ccc2c(C)c(C(=O)N3CCN(Cc4ccc5c(c4)OCO5)CC3)oc2c1C	?	-	?	74.7	32.2	11.2µM
CCOc1cc(/C=N/NC(=O)c2ccc(=O)n(C)c2)ccc1O	3.3µM	-	-	-	-	-
O=C(NC1CCCCC1)C(C1CC1)n1c(=O)c(-c2cc3ccccc3[nH]2)nc2ccccc21 (stereo not drawn)	.	-	.	.	.	.
O=C(NCCc1ccccc1Cl)C1CC(=O)N(C2CCCCC2)C1 (stereo not drawn)	-	-	-	-	-	-
COc1ccccc1OCC(=O)Nc1ccc(-c2nnc(-c3ccco3)o2)cc1	-	-	-	-	-	?
CCN1CCN(c2ccc(S(=O)(=O)N3CCCCC3)cc2NC(=O)c2cccc(Cl)c2)CC1	8.3µM	-	?	.	.	?
COc1ccc(Oc2nc(-c3ccccn3)nc3ccccc23)cc1	0.37µM	-	1.7µM	56	48	13µM
O=C(/C=C/c1ccc([N+](=O)[O-])cc1)NC1CC2CCC1C2 (stereo not drawn)	-	-	-	48.8	43.2	-
O=C(/C=C/c1ccc(Cl)cc1)NC1CC2CCC1C2 (stereo not drawn)	-	-	-	128.8	25.7	-
